# PubChem BioAssay AID1839 (Johns Hopkins Ion Channel Center, 2009)
# Among all 2,400 compounds or so, about 220 (9.2%) were called active. The list comes from a sample in which actives are over-represented; it also holds similar structures and randomly drawn compounds. Values without a mark were called inactive.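 The calls were made as follows: active = signal change above the mean of dofetilide-free buffer controls plus 3 SD, so a positive margin; inactive = the rest.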
# Assay: nonspecific flux effects in parental CHO-K1, confirmation, counter-screen for hERG block protection project, cell-based, CHO-K1 parental line, FluxOR thallium flux (AID 1839);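 also: compounds applied alone with no dofetilide to cells lacking hERG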
# Conditions: CHO-K1 parental cells, FluxOR thallium flux fluorescence; at 10 µM
row,SMILES,"signal change vs control minus 3*SD hit threshold (margin above threshold, higher = more increase)"
1,CC(C)COn1c(=S)[nH]c2ccccc2c1=O,-10.2%
2,COc1ccc(C(=O)CC(=O)C(=O)Nc2ccccc2Cl)cc1,10.1% (active)
3,CC(C)CN1C(=O)/C(=C/c2ccco2)NC1=S,-30.9%
4,O=C(Cn1nc(-c2ccccc2)c2ccccc2c1=O)Nc1ccc(O)cc1,-37.1%
5,S=c1[nH]c2ccccc2c2ccccc12,-25%
6,COc1ccc(OCC(=O)NNC(=O)C(=O)Nc2ccc(C)cc2)cc1,-35.4%
7,C=CCN(CC=C)C(=S)NC(=O)c1ccc(OC)cc1,-14.4%
8,COc1cccc(NC(=O)CSCc2n[nH]c(=O)[nH]2)c1,-30%
9,O=C1OCCC1Sc1nc2ccccc2c(=O)n1Cc1ccc(F)cc1 (stereo unspecified),-13.7%
10,CN1C(=O)CSc2ccc(NC(=O)N3CCc4ccccc43)cc21,-32.3%
11,O=C(NCC1CCCO1)c1ccc2c(=O)n(Cc3ccco3)c(SCC(=O)N3CCCC3)nc2c1 (stereo unspecified),-14.7%
12,O=C(NCCCN1CCCC1=O)c1ccc(OC(F)(F)F)cc1,-32.6%
13,O=C(NC(=S)Nc1ccc(N2CCCCC2)cc1)c1ccco1,9.4% (active)
14,C/C(O)=C/c1nc2ccccc2[nH]c1=O,-30.7%
15,Cc1cc(S(=O)(=O)Nc2ccc(C(=O)N3CCN(C(=O)c4ccco4)CC3)cc2)ccc1F,-12.4%
16,Cc1sc2ncnc(SCC(=O)c3ccc(O)cc3O)c2c1C,-22.1%
17,Cc1[nH]n(-c2cccc3ccccc23)c(=O)c1/C=N/c1sc2c(c1C#N)CCC2,-19.1%
18,Cc1ccc(OCCC(=O)OC(C)C(=O)NC2CC2)cc1 (stereo unspecified),-26.5%
19,CSc1nsc(SCC(=O)Nc2ccccc2C(=O)O)n1,-22.4%
20,CN1C(=O)/C(=N\OC(=O)c2cccc3ccccc23)c2ccccc21,-18.7%
21,CCOC(=O)c1sc(NC(=S)NC(=O)c2ccccc2)nc1C,-3.4%
22,O=c1c2cccnc2[nH]c(=S)n1CCC1=CCCCC1,14.4% (active)

row,SMILES,"signal change vs control minus 3*SD hit threshold (margin above threshold, higher = more increase)"
1,Cc1cccc(C)c1NC(=O)Cn1cnc2c(=O)n(C)c(=O)n(C)c21,-26.9%
2,O=C(O)Cc1cc(I)c(Oc2ccc(O)c(I)c2)c(I)c1,7.3% (active)
3,Nn1c(SCC(=O)Nc2ccc(OC(F)F)cc2)nnc1-c1ccco1,-27%
4,COc1ccccc1NC(=O)C(=O)NNC(=O)c1ccco1,6.5% (active)
5,O=c1c(O)c(-c2cccs2)oc2ccc(Cl)cc12,64.2% (active)
6,S=C(Nc1ccccc1)Nc1nc2ccccc2n1CCOc1ccccc1,-30.2%
7,Cc1cc(C)c(C(=O)c2ccc(C(=O)N3CCCCC3)cc2)c(C)c1,-37.3%
8,Cc1ccc(-c2nc3c(Cl)cc(Cl)cc3c(=O)n2O)cc1,65.6% (active)
9,S=c1nc(C2CCCCC2)[nH]c2ccccc12,-20.4%
10,CCOC(=O)c1cnc(-n2nc(C)cc2C)nc1Nc1cccc(C(=O)O)c1,-22.1%
11,Cc1cc([N+](=O)[O-])ccc1-c1ccc(C2Nc3ccccc3C(=O)N2O)o1 (stereo unspecified),-18.3%
12,O=c1c2cc(Cl)ccc2nc(-c2ccccc2)n1O,-7.8%
13,COc1ccccc1C(=O)NC(=S)NNC(=O)c1sc2ccccc2c1Cl,23.2% (active)
14,CCC1CCc2c(sc(NC(=O)C3CC=CCC3C(=O)O)c2C#N)C1 (stereo unspecified),-5.5%
15,C/C(=N\NC(=O)c1cc2ccccc2cc1O)c1cc2ccccc2o1,50.8% (active)
16,C/C(=N/NC(=O)c1ccncc1)c1ccc2c(c1)OCO2,-30.7%
17,CCCCNC(=S)NNC(=O)c1ccc2c(c1)OCO2,-29.2%
18,COc1ccc(NC(=O)CCN2C(=O)C3C4C=CC(C4)C3C2=O)cc1 (stereo unspecified),-35%
19,Cc1ccc(C(=O)Sc2cccccc2=O)cc1,-20.3%
20,O=C(NC(=S)Nc1nc2c(s1)CCCC2)c1ccc(C(=O)c2ccccc2)cc1,-36.7%
21,COc1ccc(NC(=S)Nc2ccccn2)cc1,-35.9%
22,CC(C)(C)NC(=O)C(=O)NNC(=O)COc1ccc(Br)cc1,6.9% (active)

row,SMILES,"signal change vs control minus 3*SD hit threshold (margin above threshold, higher = more increase)"
1,COc1ccc(OC)c(NC(=O)C(=S)NC2CCCCC2)c1,-22.8%
2,CCN(C(=S)NC(=O)c1ccccc1Br)C1CCCCC1,16.2% (active)
3,CCCCCCC12CCC(C(=O)O)(CC1)CC2,-8.9%
4,Oc1c(Br)cc(Cl)cc1C=Nc1ccccc1Br,-1.8%
5,Cc1nc(NCCc2ccc(S(N)(=O)=O)cc2)c2c(C)c(C)sc2n1,-24.9%
6,CCOC(=O)NC(=S)Nc1ccc(C(C)(C)C)cc1Br,-0.4%
7,CCCN(CC1CC1)C(=S)Nc1ccccc1F,-25.8%
8,CC(=O)c1c(N2CCCC2)[nH]c(-c2ccccc2)nc1=S,-21.2%
9,CSc1nc(=S)cc(C)[nH]1,-16.8%
10,COc1cccc(C(=O)NNC(=O)C(=O)Nc2ccc(C)c(Cl)c2)c1,13.6% (active)
11,O=C(NC(=S)NCc1ccccc1)c1ccc(Br)o1,39.2% (active)
12,COc1ccc(C2/C(=C(/O)c3ccc(Br)cc3)C(=O)C(=O)N2C)cc1 (stereo unspecified),-34.2%
13,CCCCn1c(=S)[nH]c2ccccc2c1=O,-18.2%
14,Cc1ccc(-c2c(=O)n(O)c3ccccc3[n+]2[O-])cc1,15.9% (active)
15,CCOC(=O)Cc1csc(NC(=S)NC(=O)c2ccccc2C)n1,-13.6%
16,CCOc1cc(/C=C2/C(=O)ON=C2C)ccc1O,-38.8%
17,Oc1ccc(N=Nc2ccccc2-c2nn[nH]n2)c(O)c1,-14.2%
18,O=C(O)c1ccc(N=NNc2cccc([N+](=O)[O-])c2)cc1,-26.6%
19,CC1Cc2ccccc2N1C(=S)NC(=O)C1(C)CC1(Cl)Cl (stereo unspecified),11.2% (active)
20,O=C(c1ccccc1)c1nccn1-c1ccc(Cl)nn1,-27.6%
21,COc1ccc(S(=O)(=O)Nc2ccc(O)c3ccccc23)cc1,-41.6%
22,Cc1cc(C)c(NC(=O)C2CC3CCC2C3)c(C)c1 (stereo unspecified),-16.2%
